# Measured values as given in PubChem BioAssay (EPA / NIEHS).
# Inconclusive results are not listed. The source made the active and inactive calls. How the source made its calls, unless noted: active means hit-call score of the fitted dose curve at least 0.9, where 1 is the maximum; inconclusive means response in the unintended direction; inactive means score below 0.9.
# Tests used:
# [1] = target: Peroxisome proliferator-activated receptor gamma (Homo sapiens) (UniProt P37231); assay: NVS_NR_hPPARg: NovaScreen (NVS) Nuclear Receptor Binding Assay for human Peroxisome Proliferator-activated Receptor gamma (PPARg) (AID 2283370)
# Sequence of Peroxisome proliferator-activated receptor gamma (Homo sapiens) (P37231 whole entry, looked up): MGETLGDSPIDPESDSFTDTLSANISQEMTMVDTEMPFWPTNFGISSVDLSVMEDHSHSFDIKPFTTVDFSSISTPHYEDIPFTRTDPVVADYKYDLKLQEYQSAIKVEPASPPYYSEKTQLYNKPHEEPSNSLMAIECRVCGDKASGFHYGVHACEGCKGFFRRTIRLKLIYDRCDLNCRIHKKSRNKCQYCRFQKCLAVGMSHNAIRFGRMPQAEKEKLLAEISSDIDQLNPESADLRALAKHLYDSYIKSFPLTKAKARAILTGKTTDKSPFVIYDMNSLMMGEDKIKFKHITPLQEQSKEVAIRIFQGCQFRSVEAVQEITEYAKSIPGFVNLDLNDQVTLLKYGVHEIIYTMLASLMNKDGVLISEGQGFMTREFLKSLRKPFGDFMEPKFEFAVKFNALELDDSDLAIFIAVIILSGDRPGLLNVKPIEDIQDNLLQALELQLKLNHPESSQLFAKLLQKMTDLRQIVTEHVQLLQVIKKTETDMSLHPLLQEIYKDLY
# Procedure, shortened: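 Extracted receptor protein, cell-free; compound incubated 2 h then fluorescence polarization read. Baseline: DMSO. Actives from 25 uM duplicate screen re-run across concentrations.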
# [2] = target: Estrogen receptor (Homo sapiens) (UniProt P03372); assay: OT_ERa_GFPERaERE_0480: Odyssey Thera (OT) 8-hour HeLa Transcription Induction Assay for Estrogen Receptor (AID 2283381; active means hit-call score of the fitted dose curve at least 0.9, where 1 is the maximum; inactive means score below 0.9)
# Sequence of Estrogen receptor (Homo sapiens) (P03372 whole entry, looked up): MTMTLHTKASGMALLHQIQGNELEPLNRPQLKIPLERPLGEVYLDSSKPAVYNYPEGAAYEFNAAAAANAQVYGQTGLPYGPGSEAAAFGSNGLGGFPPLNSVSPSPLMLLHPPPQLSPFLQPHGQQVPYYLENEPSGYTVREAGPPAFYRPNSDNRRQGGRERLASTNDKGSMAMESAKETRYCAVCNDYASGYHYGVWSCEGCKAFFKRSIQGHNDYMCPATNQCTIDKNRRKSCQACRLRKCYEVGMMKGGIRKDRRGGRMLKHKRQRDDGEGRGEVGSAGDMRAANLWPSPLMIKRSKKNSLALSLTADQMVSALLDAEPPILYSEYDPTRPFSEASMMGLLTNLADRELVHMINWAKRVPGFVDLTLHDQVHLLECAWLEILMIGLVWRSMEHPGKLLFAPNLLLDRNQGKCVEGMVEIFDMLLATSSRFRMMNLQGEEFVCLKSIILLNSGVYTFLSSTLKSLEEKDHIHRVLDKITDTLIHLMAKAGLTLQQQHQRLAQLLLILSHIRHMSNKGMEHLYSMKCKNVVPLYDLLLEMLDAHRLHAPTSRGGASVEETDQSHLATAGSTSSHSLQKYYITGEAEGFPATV
# Procedure, shortened: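 Human cervical HeLa cells were treated for 8 hours, after which ERE-driven GFP induction was measured by fluorescence microscopy; increases over DMSO baseline defined activity.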
# [3] = target: Estrogen receptor (Homo sapiens) (UniProt P03372); assay: OT_ERa_GFPERaERE_0120: Odyssey Thera (OT) 2-hour HeLa Transcription Induction Assay for Estrogen Receptor (AID 2283382)
# Procedure, shortened: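 Cells (human cervical HeLa) receive compound, incubate 2 hours, then are imaged for fluorescent reporter induction. Images are quantified by high content analysis, and activity is fitted as gain of signal against DMSO.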
# [4] = target: Bile acid receptor (Homo sapiens) (UniProt Q96RI1); assay: OT_FXR_FXRSRC1_0480: Odyssey Thera (OT) 8-hour HEK293T Protein-Complementation Assay for Farnesoid X receptor/SRC-1 Co-activator (AID 2283383)
# Sequence of Bile acid receptor (Homo sapiens) (Q96RI1 whole entry, looked up, the tested form may be a part): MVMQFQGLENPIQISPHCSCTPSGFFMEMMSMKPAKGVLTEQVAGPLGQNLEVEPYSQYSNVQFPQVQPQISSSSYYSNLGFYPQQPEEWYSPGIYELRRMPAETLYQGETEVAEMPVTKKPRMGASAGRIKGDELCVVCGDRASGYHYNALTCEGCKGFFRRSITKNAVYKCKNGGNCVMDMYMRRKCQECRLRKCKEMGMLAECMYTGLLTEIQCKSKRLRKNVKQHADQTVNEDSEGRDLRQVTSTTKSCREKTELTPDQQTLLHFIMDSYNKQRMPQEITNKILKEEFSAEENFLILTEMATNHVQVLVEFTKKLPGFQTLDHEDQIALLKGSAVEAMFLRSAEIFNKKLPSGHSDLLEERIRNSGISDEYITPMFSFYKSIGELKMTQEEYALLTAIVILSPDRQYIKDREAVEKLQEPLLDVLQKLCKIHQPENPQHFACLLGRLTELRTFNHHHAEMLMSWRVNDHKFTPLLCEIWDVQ
# Procedure, shortened: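 PCA, HEK293T, 8 h compound exposure; FXR–SRC-1 binding reconstitutes split reporter; fluorescence intensity; positive-direction fit vs DMSO.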
# [5] = target: Bile acid receptor (Homo sapiens) (UniProt Q96RI1); assay: OT_FXR_FXRSRC1_1440: Odyssey Thera (OT) 24-hour HEK293T Protein-Complementation Assay for Farnesoid X receptor/SRC-1 Co-activator (AID 2283384)
# Procedure, shortened: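 Measures ligand-driven FXR–SRC-1 co-activator recruitment in HEK293T via fragment complementation, fluorescence intensity at 24 h. DMSO served as negative control and baseline for gain-of-signal fitting.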
# [6] = target: human Dopamine Transporter (DAT), SLC6A3 (gene 6531) (UniProt Q01959); assay: NVS_TR_hDAT: NovaScreen (NVS) Transporter Assay for human Dopamine Transporter (DAT) (AID 2283374);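 further: activity means loss of bound radioligand signal relative to DMSO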
# Sequence of human Dopamine Transporter (DAT), SLC6A3 (gene 6531) (Q01959 whole entry, looked up): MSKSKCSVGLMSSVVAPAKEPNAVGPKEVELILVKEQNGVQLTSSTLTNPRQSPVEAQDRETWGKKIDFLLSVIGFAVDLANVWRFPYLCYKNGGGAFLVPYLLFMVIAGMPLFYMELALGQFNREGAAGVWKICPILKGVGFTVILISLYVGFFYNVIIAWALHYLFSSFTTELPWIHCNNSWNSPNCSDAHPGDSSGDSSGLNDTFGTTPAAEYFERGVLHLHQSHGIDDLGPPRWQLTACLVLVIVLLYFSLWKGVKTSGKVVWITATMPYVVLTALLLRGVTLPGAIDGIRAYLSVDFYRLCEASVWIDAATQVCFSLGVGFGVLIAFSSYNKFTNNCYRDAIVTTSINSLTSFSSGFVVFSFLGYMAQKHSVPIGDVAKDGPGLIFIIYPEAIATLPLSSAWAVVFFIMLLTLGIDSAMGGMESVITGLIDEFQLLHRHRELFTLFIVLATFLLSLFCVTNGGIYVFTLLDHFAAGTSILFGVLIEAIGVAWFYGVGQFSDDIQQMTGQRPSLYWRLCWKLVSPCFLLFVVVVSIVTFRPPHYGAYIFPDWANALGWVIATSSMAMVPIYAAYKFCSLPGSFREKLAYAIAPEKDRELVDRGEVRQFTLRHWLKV
# Procedure, shortened: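 Duplicate single-point screening at 25 uM preceded concentration-series follow-up of actives. Binding was measured by competitive displacement of a radioligand from DAT protein, filter-counted by scintillation 1 h after dosing. Decrease relative to DMSO taken as activity.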
# [7] = target: Norway rat Vesicular Monoamine Transporter (VMAT2), neurotransmitter transporter, Slc18a2 (gene 25549) (UniProt Q01827); assay: NVS_TR_rVMAT2: NovaScreen (NVS) Transporter Assay for Norway rat Vesicular Monoamine Transporter (VMAT2), neurotransmitter transporter (AID 2283376);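 further: actives lower the bound radioligand signal below the DMSO level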
# Sequence of Norway rat Vesicular Monoamine Transporter (VMAT2), neurotransmitter transporter, Slc18a2 (gene 25549) (Q01827 whole entry, looked up): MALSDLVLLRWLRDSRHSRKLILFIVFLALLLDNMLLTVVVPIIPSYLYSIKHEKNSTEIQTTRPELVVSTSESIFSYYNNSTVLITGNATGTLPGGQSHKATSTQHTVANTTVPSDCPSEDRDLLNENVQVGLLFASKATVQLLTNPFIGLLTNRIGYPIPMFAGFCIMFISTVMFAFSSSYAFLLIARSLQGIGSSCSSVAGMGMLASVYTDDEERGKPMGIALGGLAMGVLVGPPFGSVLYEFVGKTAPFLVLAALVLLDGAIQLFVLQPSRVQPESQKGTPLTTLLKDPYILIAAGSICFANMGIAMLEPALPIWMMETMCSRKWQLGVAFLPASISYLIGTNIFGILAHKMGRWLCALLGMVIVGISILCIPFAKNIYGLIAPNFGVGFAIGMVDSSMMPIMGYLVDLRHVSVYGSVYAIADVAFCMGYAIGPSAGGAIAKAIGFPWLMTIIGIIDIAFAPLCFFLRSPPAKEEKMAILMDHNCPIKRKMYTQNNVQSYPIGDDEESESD
# Procedure, shortened: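 Using rat forebrain membranes, specific radioligand binding to VMAT2 was measured by filtration and scintillation counting after 1 hour. Chemicals screened at 25 uM in duplicate, actives retested in concentration series, DMSO baseline.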
# [8] = target: human Norepinephrine Transporter (NET), SLC6A2 (gene 6530) (UniProt P23975); assay: NVS_TR_hNET: NovaScreen (NVS) Transporter Assay for human Norepinephrine Transporter (NET) (AID 2283377);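 further: cell-free membrane protein extracted from CHO cells expressing human NET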;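 on AC50: displacement of radioligand from human NET seen as loss of scintillation signal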
# Sequence of human Norepinephrine Transporter (NET), SLC6A2 (gene 6530) (P23975 whole entry, looked up): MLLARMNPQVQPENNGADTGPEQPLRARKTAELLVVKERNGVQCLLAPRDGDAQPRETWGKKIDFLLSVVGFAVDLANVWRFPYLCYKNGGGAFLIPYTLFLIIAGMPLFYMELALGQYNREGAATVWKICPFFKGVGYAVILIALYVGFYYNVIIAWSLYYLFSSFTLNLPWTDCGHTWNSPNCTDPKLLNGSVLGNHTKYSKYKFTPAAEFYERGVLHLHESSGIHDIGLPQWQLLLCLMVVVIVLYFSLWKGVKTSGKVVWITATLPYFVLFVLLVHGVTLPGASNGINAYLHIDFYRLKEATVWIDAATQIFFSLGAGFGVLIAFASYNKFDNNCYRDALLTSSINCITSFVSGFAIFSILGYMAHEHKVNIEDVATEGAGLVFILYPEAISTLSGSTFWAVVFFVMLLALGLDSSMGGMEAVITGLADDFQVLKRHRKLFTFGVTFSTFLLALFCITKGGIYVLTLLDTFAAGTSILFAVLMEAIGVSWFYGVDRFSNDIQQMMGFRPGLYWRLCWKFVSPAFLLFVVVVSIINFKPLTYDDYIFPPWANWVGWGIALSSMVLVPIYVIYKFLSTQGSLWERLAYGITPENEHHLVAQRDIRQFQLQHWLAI
# Procedure, shortened: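 Single-concentration duplicate screen at 25 uM, then concentration-response for actives; displacement of specific radioligand from human NET in CHO membrane extracts, filter-based scintillation detection at 1 h relative to DMSO.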
# [9] = target: Agonist Androgen Response Element (ARE), AR (gene 367) (UniProt P10275); assay: OT_AR_ARELUC_AG_1440: Odyssey Thera (OT) 24-hour CHO-K1 Luciferase Assay for Agonist Androgen Response Element (ARE) (AID 2283379)
# Sequence of Agonist Androgen Response Element (ARE), AR (gene 367) (P10275 whole entry, looked up): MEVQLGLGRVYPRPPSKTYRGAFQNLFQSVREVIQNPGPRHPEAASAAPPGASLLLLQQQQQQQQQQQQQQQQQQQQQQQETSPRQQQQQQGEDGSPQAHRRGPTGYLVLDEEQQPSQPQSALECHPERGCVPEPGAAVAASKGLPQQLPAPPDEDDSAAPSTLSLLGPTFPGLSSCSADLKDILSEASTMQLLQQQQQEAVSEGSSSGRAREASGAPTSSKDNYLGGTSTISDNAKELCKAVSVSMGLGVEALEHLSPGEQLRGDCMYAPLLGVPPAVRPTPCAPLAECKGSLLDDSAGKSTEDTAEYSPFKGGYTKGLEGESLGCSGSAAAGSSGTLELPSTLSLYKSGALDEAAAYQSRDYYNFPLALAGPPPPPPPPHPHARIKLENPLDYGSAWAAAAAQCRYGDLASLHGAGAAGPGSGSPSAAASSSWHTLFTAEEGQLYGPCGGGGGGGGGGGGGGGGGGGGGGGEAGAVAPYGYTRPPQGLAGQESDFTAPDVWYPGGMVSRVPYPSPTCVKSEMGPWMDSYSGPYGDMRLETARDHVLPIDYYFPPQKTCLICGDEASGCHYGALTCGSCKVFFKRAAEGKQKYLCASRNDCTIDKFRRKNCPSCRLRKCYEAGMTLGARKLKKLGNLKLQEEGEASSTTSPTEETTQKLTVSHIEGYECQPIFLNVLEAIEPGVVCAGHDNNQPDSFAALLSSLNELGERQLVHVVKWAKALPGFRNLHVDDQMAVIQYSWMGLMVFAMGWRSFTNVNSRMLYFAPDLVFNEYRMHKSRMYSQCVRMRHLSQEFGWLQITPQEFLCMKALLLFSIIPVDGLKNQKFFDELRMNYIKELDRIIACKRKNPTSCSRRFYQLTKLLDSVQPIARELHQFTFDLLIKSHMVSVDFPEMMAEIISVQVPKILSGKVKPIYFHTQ
# Procedure, shortened: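 Readout: luciferase bioluminescence from CHO-K1 ARE-luc cells, measured 24 h post-dosing; agonism = increased mean luminescence vs DMSO controls, fitted in positive direction.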
# [10] = target: Estrogen receptor beta (Homo sapiens) (UniProt Q92731); assay: OT_ER_ERbERb_1440: Odyssey Thera (OT) 24-hour HEK293T Protein-Complementation Assay for Estrogen Receptor-beta/-beta Homodimer (AID 2283380);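 further: fluorescence gain from ER beta LBD homodimer complementation read by laser scanning cytometry; scored as signal increase over DMSO baseline for both agonists and antagonists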
# Sequence of Estrogen receptor beta (Homo sapiens) (Q92731 whole entry, looked up, the tested form may be a part): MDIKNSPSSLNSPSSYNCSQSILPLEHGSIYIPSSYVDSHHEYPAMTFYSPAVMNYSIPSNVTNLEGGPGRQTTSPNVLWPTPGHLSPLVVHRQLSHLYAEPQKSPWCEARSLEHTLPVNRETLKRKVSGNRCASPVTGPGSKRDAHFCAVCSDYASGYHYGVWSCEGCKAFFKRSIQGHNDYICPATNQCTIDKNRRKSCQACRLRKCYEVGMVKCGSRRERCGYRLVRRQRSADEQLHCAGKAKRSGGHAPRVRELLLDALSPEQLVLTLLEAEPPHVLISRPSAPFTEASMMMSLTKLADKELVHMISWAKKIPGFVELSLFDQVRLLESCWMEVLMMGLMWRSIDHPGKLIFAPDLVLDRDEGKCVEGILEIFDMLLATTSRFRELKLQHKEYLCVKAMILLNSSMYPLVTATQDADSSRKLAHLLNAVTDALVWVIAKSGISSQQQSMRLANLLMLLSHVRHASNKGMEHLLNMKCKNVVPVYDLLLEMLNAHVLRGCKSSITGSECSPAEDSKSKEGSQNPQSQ
# Procedure, shortened: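 Fluorescence increase, nuclear for agonists or whole-cell for antagonists, relative to DMSO vehicle, quantified by laser scanning cytometer after fixation and Draq5 staining. Readout from 24 h treatment of HEK293T cells carrying complementation-paired ER beta LBD (aa 310-547).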
# [11] = test system: guinea pig Dopamine Transporter (DAT), gene 100714898; assay: NVS_TR_gDAT: NovaScreen (NVS) Transporter Assay for guinea pig Dopamine Transporter (DAT) (AID 2283369);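 further: active compounds lower bound radioligand signal relative to DMSO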
# Procedure, shortened: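 Primary pass: duplicate wells at 25 uM, threshold e.g. 30% inhibition. Follow-up: singleton concentration-response, highest 50 uM. Radioligand binding on guinea pig striatal membranes, 2 h, filtration scintillation detection.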
# [12] = target: human Serotonin Transporter (SERT), SLC6A4 (gene 6532) (UniProt P31645); assay: NVS_TR_hSERT: NovaScreen (NVS) Transporter Assay for human Serotonin Transporter (SERT) (AID 2283372)
# Procedure, shortened: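 Human platelet membrane preparation; displacement of radioligand from serotonin transporter measured after 1 h by filtration and scintillation counting. Single 25 uM duplicate screen, then concentration series for actives, with DMSO as negative baseline.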
structure (smiles),measurement,setting,value
CCc1cccc(CC)c1N(COC)C(=O)CCl,AC50,[1],21.2 µM (active)
same,outcome,[2],inactive
same,outcome,[3],inactive
same,outcome,[4],inactive
same,outcome,[5],inactive
COP(=O)(OC)C(O)C(Cl)(Cl)Cl (stereo not given),outcome,[4],inactive
same,AC50,[5],25.1 µM (active)
C[Si](Cn1cncn1)(c1ccc(F)cc1)c1ccc(F)cc1,AC50,[6],9.33 µM (active)
same,AC50,[7],14.1 µM (active)
same,AC50,[8],2.86 µM (active)
same,AC50,[4],13 µM (active)
same,outcome,[5],inactive
CSc1nnc(C(C)(C)C)c(=O)n1N,outcome,[6],inactive
same,outcome,[4],inactive
same,outcome,[5],inactive
CCOP(=O)(NC(C)C)Oc1ccc(SC)c(C)c1 (stereo not given),outcome,[1],inactive
same,outcome,[9],inactive
same,AC50,[4],50 µM (active)
same,AC50,[5],8.5 µM (active)
Cc1ccn2nc(S(=O)(=O)Nc3c(F)cccc3F)nc2n1,outcome,[4],inactive
same,outcome,[5],inactive
O=C(O)c1cc(Oc2ccc(C(F)(F)F)cc2Cl)ccc1[N+](=O)[O-],AC50,[1],9.58 µM (active)
same,outcome,[10],inactive
COP(=O)(OC)OC(Br)C(Cl)(Cl)Br (stereo not given),outcome,[2],inactive
same,outcome,[3],inactive
same,outcome,[4],inactive
same,outcome,[5],inactive
C#CCC1=C(C)C(OC(=O)C2C(C=C(C)C)C2(C)C)CC1=O (stereo not given),AC50,[11],9.21 µM (active)
same,AC50,[6],12 µM (active)
same,AC50,[4],33 µM (active)
same,AC50,[5],49.8 µM (active)
C[N+]1(C)CCCCC1,outcome,[12],inactive
same,outcome,[9],inactive
CNC(=O)Oc1cccc2c1OC(C)(C)O2,outcome,[2],inactive
same,outcome,[3],inactive
same,outcome,[5],inactive
CC(Oc1cccc(Cl)c1)C(=O)O (stereo not given),outcome,[8],inactive
same,outcome,[4],inactive
same,outcome,[5],inactive
COP(=O)(OC)SCn1c(=O)oc2cc(Cl)cnc21,outcome,[9],inactive
same,outcome,[2],inactive
same,outcome,[3],inactive
Cc1nn(-c2cc(NS(C)(=O)=O)c(Cl)cc2Cl)c(=O)n1C(F)F,outcome,[9],inactive
same,outcome,[10],inactive
CSc1nc(NC(C)C)nc(NC(C)C)n1,outcome,[7],inactive
same,outcome,[10],inactive
same,outcome,[2],inactive
same,outcome,[3],inactive
CCCCSP(=O)(SCCCC)SCCCC,AC50,[4],36.9 µM (active)
same,outcome,[5],inactive
COc1cccc(C(=O)NN(C(=O)c2cc(C)cc(C)c2)C(C)(C)C)c1C,AC50,[4],14.7 µM (active)
same,AC50,[5],27 µM (active)
CSC1=N[C@@](C)(c2ccccc2)C(=O)N1Nc1ccccc1,outcome,[10],inactive
same,AC50,[4],44.8 µM (active)
same,AC50,[5],50 µM (active)
